From PubChem BioAssay (Tox21)
Records with an inconclusive call do not appear. Where a call stands in place of a potency, no number is given. The source made the active and inactive calls. The call rests on the fitted dose curve; in most records, active means well fitted activation curve with a large enough effect in the repeat runs; inconclusive means weak or mixed curves; inactive means flat fitted curve, though single readings scatter.

assay: A CellTox Green Cytotoxicity Assay to monitor cytotoxicity in HepG2 cells - 32 hour (AID 1224883); conditions: CellTox Green fluorescence; series mostly up to 76.8 µM; further: nearly all actives have a fitted effect of over 50% in size
Text: National Center for Advancing Translational Sciences [NCATS]
NIH Chemical Genomics Center [NCGC]
U.S. Environmental Protection Agency [EPA]
National Institutes of Environmental Health Sciences [NIEHS]
National Toxicology Program [NTP]
Cell-based models are critical for drug discovery. Determining the natural cytotoxic effects resulting from test compounds is an essential research activity. A CellTox Green Cytotoxicity Assay to monitor cytotoxicity in real time of continues cell culture during 40 hours of the compound treatment was used to screen Tox21 10K library compounds in HepG2 cells. CellTox Green Cytotoxicity Assay is a nonlytic, homogeneous, biofluorescent method to measure cytotoxicity in cell culture after experimental manipulation. The assay system uses a proprietary asymmetric cyanine dye that is excluded from viable cells but preferentially stains the dead cell's DNA. […] Viable cells produce no appreciable increases in fluorescence. Therefore, the fluorescence signal produced by the binding interaction with dead cell DNA is proportional to cytotoxicity.
The mixture of HepG2 cell suspension and reagents were dispensed at 600cells/6 ul/well in 1536-well tissue culture treated black solid bottom plates using a Multidrop dispenser. After the assay plates were incubated at a 37 C/5% CO2 incubator for 5 hours, 23 nL of compounds dissolved in DMSO, positive and negative controls was transferred to the assay plate by a pintool work station. The plates were incubated at 37 C for 40 hours. The fluorescence intensity were measured at 0h, 8h, 16h, 24h, 32h and 40h time points using ViewLux plate reader during compound treatment.
Potency means the concentration at half of the fitted maximal effect.

Compound	Potency	cytotoxicity increase
COC(=O)[C@]1(C)CCC[C@@]2(C)[C@H]1CC=C1C=C(C(C)C)CC[C@@H]12	24.5 µM (active)	–
CC(C)=C1CC[C@@H](C)CC1=O	inactive	–
O=C=NCc1cccc(CN=C=O)c1	–	-2.41% [at 15.8 µM] (inactive)
CCCCCCCCCCCCCc1ccccc1	inactive	–
CO[Si](CCCNCCNCCN)(OC)OC	inactive	–
CN(C)CCN1CCOCC1	inactive	–
CCc1ccc(O)c(C(C)(C)C)c1	38.9 µM (active)	–
COc1nccnc1CC(C)C	inactive	–
C=CCCCCCCC=C	inactive	–
CCc1ccc(C)nc1	inactive	–
CC1CNCC(C)O1 (stereo not given)	inactive	–
ClC/C=C\CCl	inactive	–
CN(C)CCCN1c2ccccc2CCc2ccccc21	54.9 µM (active)	–
CC(C)=CC1CC(C)CCO1 (stereo not given)	inactive	–
CCCC(O)C(O)CO (stereo not given)	inactive	–
CCCCCCCC(OC)OC	inactive	–
C=CC(C)(CCC=C(C)C)OC(=O)/C=C/c1ccccc1 (stereo not given)	43.6 µM (active)	–
CCC1(c2cnc[nH]2)Cc2ccccc2C1	inactive	–
CCCC(C)CCC(C)=O (stereo not given)	inactive	–
COc1ccc2sc(C(=O)Nc3nnn[nH]3)c(OC(C)C)c2c1	inactive	–

Compound	Potency	cytotoxicity increase
c1cc2c3c(c1)ccc1cccc(c13)C2	inactive	–
C=C(C)C(=O)OCCC[Si](Cl)(Cl)Cl	inactive	–
COc1cccc(O)c1	inactive	–
O=C(O)c1cccc(Cl)n1	inactive	–
COc1ccccc1C=O	inactive	–
COc1cc(C(=O)NS(=O)(=O)c2ccccc2C)ccc1Cc1cn(C)c2ccc(NC(=O)OC3CCCC3)cc12	inactive	–
C1CC(COCC2CO2)CCC1COCC1CO1 (stereo not given)	inactive	–
Cc1cccc(N(C)C)c1	inactive	–
C(=C/c1ccccc1)/c1ccccc1	inactive	–
CCN=C1C=CC(=C(c2ccc(N(CC)CC)cc2)c2ccc(N(CC)CC)cc2)c2ccccc21	19.4 µM (active)	–
C=CC(=C)CCC=C(C)C	inactive	–
CCCCCCCC(C)=O	inactive	–
C=C1C(C)(C)[C@@]2(Cl)C(Cl)[C@]1(Cl)C(Cl)(Cl)C2(Cl)Cl (stereo not given in full)	53.9 µM (active)	–
CC1=CCC(=O)O1	inactive	–
C=CC(C)C#N (stereo not given)	inactive	–
c1ccc2c(c1)CCC2	inactive	–
CCN=c1cc2oc3cc(NCC)c(C)cc3c(-c3ccccc3C(=O)OCC)c-2cc1C	21.8 µM (active)	–
COC(=O)CC(C)CCC=C(C)C (stereo not given)	inactive	–
CCN(CC)CCOC(=O)C1(C2CCCCC2)CCCCC1	23.9 µM (active)	–
CCOC(/C=C(\C)CCC=C(C)C)OCC	inactive	–
